Measured values taken from ChEMBL document CHEMBL3988442, “University of Dundee, Small-Polar-MMV Screening Library” (2021).

target: AMP-activated protein kinase, AMPK (Homo sapiens) (UniProt P54646+O43741+P54619+Q9UGJ0+Q9Y478+Q13131+Q9UGI9); test: AMP-dependent Kinase enzyme assay. An in vitro enzyme assay that detects ADP turnover that is directly proportional to AMPK activity. This uses naive AMPK that is activated during the assay with MK-8722; format: functional; set-up: scale not given: direction of the effect not stated beside the values; details: 30 µM

| Compound | Percent Effect |
| --- | --- |
| CC(C)N(C)S(=O)(=O)c1ccc2c(c1)CCN(C(=O)c1cccnn1)C2 | -25.3% |
| CCn1cnnc1CCNS(=O)(=O)N1CCCC1c1ccco1 (stereo unspecified) | -10.7% |
| CC(C)C[C@@H](N)C(=O)N(C)Cc1csc(C(C)C)n1 | -10.4% |
| COc1ccc(OC2CCN(C(=O)c3cnc(C)s3)CC2)cc1 | -2.19% |
| COc1ccc(C(=O)NC2CCN(c3ncccn3)CC2)cc1F | -7.58% |
| COc1cccc(NC(=O)NCC2CCCN(C3CCOCC3)C2)c1 (stereo unspecified) | 6.25% |
| Cc1cccc(C(=O)Nc2c(C(N)=O)n[nH]c2C)c1C | -0.641% |
| CCOCCN1CCN(c2ccc(C#N)cn2)CC1CC (stereo unspecified) | 6.68% |
| COCCOc1cccc(CNCc2ccc(-n3cncn3)nc2)c1 | 3.28% |
| Cc1c(C(=O)NCCC(=O)N2CCCC2)cccc1-c1ccccn1 | 13.9% |
| Cc1cc(N2CCC(n3cc(CN4CCC[C@@H]4CO)nn3)CC2)ccn1 | -0.25% |
| NC(=O)c1cccc(-c2cnc(C3CCCNC3)cn2)c1 (stereo unspecified) | 12.6% |
| CCOCCNC(=O)CCC1CCCO1 (stereo unspecified) | 2.99% |
| CN1CCOC(CNCC(=O)NCCc2ccc3c(c2)OCCO3)C1 (stereo unspecified) | -5.82% |
| Cc1nn(C)c2nc(N3CCCC3c3nccs3)sc12 (stereo unspecified) | -1.47% |
| COc1ccc2c(c1)OCC(Cc1cc(C(=O)N3CCCC3)ccn1)C2 (stereo unspecified) | 0.531% |
| CC(C)N(C(=O)Cn1cc(Cl)cn1)c1ccccc1 | -3.03% |
| Cc1nc(COc2ccc(S(=O)(=O)N(C)C)cc2)sc1C | 5.76% |
| O=C(CCCn1cccn1)N1CCCC(n2cncn2)C1 (stereo unspecified) | 5.88% |
| OCCCNc1cccc(COC2CCCCC2)c1 | -15.3% |
| COc1cccc(-c2ncc(CN3CC[C@H]4CC[C@@H](C3)N4)s2)c1 | 7.14% |
